This is a sample that favours compounds with a hit; in the whole collection about 3.8% have one here.
HSP90 inh = blocks HSP90-mediated luciferase refolding in reticulocyte lysate | AID 1789 | actives 0.91% (n = 290,000) | Rabbit reticulocyte lysate, luciferase refolding luminescence, 3 h | inhibition, % at 5.6 µM;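 active = inhibition above the screen-wide mean plus 3 SD, computed separately per campaign, cut at about 16% in these data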;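 also: 0% = DMSO wells and 100% = 60 µM geldanamycin wells; inhibitors lower the luminescence because luciferase stays unfolded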
HSF1 inhib = HSF1 inhibition. NIH3T3-HGL HSE-luciferase, MG132-induced, luminescence 8 h; hits give low values. activity change, negative = inhibition, % at 7.5 µM (by protocol). actives 0.77% (n = 300,000);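 active = more than half of replicate wells show activity change below -50%, luminescence cut by over half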;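 also: luciferase reports HSF-1 transcriptional activity via heat shock element; 0% = median of DMSO wells and -100% = zero luminescence signal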
HSF1 activator = increases HSF-1 driven luciferase reporter signal; NIH3T3-HGL HSF-1 luciferase reporter, MG132, 8 h; 100% = twice DMSO control signal; activation, % at 9 µM; actives 1.7% (n = 300,000); AID 504408;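 active = mean replicate activation of at least 50% with a set share of replicates each reaching 50%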;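 also: 0% = median of the neutral control wells and 100% = twice that signal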
Hsp70 act = Hsp70 transcriptional activation, primary screen | HeLa Hsp70 promoter luciferase reporter, luminescence; scaled: vehicle 0, proteasome-inhibitor control 100% | activation, % at 10 µM | actives 0.04% (n = 200,000) | AID 1203;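 active = activation above the mean across all tested compounds plus 3 SD, cutoff set per campaign, cut at about 5.5% in these data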;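 also: 100% = MG132 at 30 µM as the positive control and 0% = DMSO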
p-CIP stab down = p/CIP protein destabilization | decrease of EGFP signal, % at 10 µM | F442A p/CIP-EGFP cells, EGFP fluorescence, 16 h | actives 0.01% (n = 290,000) | Q05BA5;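 active = EGFP signal decrease of at least 30% at 10 µM or well 3 SD below plate mean, unless failing retest; inactive = the rest, including hits failing retest or dose response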
NALP1 yeast inh = blocks the NALP1 inflammasome reconstituted in yeast; actives 0.61% (n = 280,000); inhibition, % at 10 µM; AID 2071; S. cerevisiae NALP1/ASC/caspase-1 growth, X-gal OD620, 72 h; in the data active = inhibition mostly above about 24%, no sharp cut-off; inactive = mostly below about 32%
HSP90 confirm = HSP90 inhibition, confirmation assay; shares compounds with HSP90 inh; rabbit reticulocyte lysate, luciferase refolding luminescence, 3 h; inhibition, % at 5.9 µM; actives 64% (n = 2,300); in the data active = inhibition above about 18%;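 also: 0% = vehicle wells and 100% = reference inhibitor wells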
FLuc counter = counter-screen for HSP90 inhibitors: inhibitors of firefly luciferase | shares compounds with HSP90 inh | purified native firefly luciferase, luminescence | inhibition, % at 5.9 µM | actives 48% (n = 2,300) | AID 1847;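 active = inhibition above the mean inhibition of all tested sample wells plus 3 SD, cut at about 10% in these data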;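 also: 0% = DMSO with luciferase and 100% = wells lacking luciferase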
* marks the source's active call; other numbers are inactive results; ? = inconclusive; nt = not tested or not shown.

SMILES	HSP90 inh	HSF1 inhib	HSF1 activator	Hsp70 act	p-CIP stab down	NALP1 yeast inh	HSP90 confirm	FLuc counter
COc1cccc(N=Nc2ccc3ccccc3c2O)c1	28*	-62*	-70	nt	8	23	58*	58*
C=CCn1c(NS(=O)(=O)c2ccccc2)c(S(=O)(=O)c2ccc(C)cc2)c2nc3ccccc3nc21	22*	-7	11	0	-4	12	52*	-1
COc1ccccc1P(=O)(Cc1ccccc1)c1ccccc1 (configuration not stated)	-1	3	-1	nt	-10	13	nt	nt
Cc1ccccc1NC1=C/C(=N\S(=O)(=O)c2cccs2)c2ccccc2C1=O	35*	-95*	-95	0	nt	-9	91*	-2
COc1cccc(Oc2ncnc(N)c2[N+](=O)[O-])c1	1	-5	2	nt	-12	10	nt	nt
COc1cccc(OC)c1C(=O)Nc1sc2c(c1C(N)=O)CCN(Cc1ccccc1)C2	-1	-2	2	nt	-8	11	nt	nt
CC(=O)c1c(C)[nH]c(C(=O)Nc2nc(C)cs2)c1C	51*	21	7	0	-16	10	77*	66*
COc1ccc(-c2csc(-c3[nH]cnc3N)n2)cc1	-5	-5	3	0	5	-13	nt	nt
O=C(Nc1sc2c(c1C(=O)NCC(O)CO)CCCC2)c1ccccc1 (configuration not stated)	nt	-6	-16	nt	nt	nt	nt	nt
O=C(CSc1ncn[nH]1)c1ccccc1	1	1	4	0	-7	5	nt	nt
Cc1cc(/C=c2/sc3nc4ccccc4n3c2=O)c(C)n1-c1ccccn1	60*	-91*	-92	-1	-12	11	90*	81*
CC(C)CC(=O)Nc1c2c(nn1-c1ccc([N+](=O)[O-])cc1)CS(=O)(=O)C2	0	2	-9	nt	0	2	nt	nt
Cc1ccc(C(=O)Nc2ccc3ccccc3c2)cc1	69*	-35	-39	nt	-10	7	76*	69*
S=C(NCc1ccccc1)NNc1ccccc1	1	-2	-11	0	4	-2	nt	nt
COc1ccc(OCC(=O)Nc2cccc(OC)c2)cc1	1	0	-2	0	-25	25	nt	nt
CCCCn1c(N)c(N(CC(C)C)C(=O)CN(C)S(=O)(=O)c2ccc(NC(C)=O)cc2)c(=O)[nH]c1=O	nt	-3	-4	nt	nt	nt	nt	nt
O=C(Nc1ccc2nc3n(c(=O)c2c1)CCCCC3)c1ccccc1[N+](=O)[O-]	-3	25	43	nt	-1	17	nt	nt
CCOc1cc(CN2CCN(CCc3ccccc3)C(CCO)C2)ccc1OC (configuration not stated)	27*	-8	-23	0	7	7	-3	-6
Cc1ccc2nc(-c3ccc4c(c3)OCCO4)cn2c1	93*	-6	-2	nt	-4	-1	94*	90*
O=C(CCCc1ccccc1)Nc1ccc2c(c1)OCCO2	26*	36	75*	0	-2	8	32*	29*
Cc1ccnc(NC(=O)COc2ccc(Cl)cc2)n1	0	6	6	nt	-5	nt	nt	nt
Cc1nn(CC(=O)c2ccccc2Cl)c(C)c1[N+](=O)[O-]	22*	-32	-37	0	-8	19	33*	28*
CC(C)(C)c1ccc(C(=O)NCCOc2ccccc2)cc1	49*	-68*	-68	nt	-7	16	70*	65*
Cc1ccc(Nc2nc(-c3sc(NC(=O)c4cccc(Cl)c4)nc3C)cs2)cc1	70*	-8	-16	0	-15	15	46*	-14
CC(C)(C)C(=O)Nc1cc2nn(-c3ccccc3)nc2cc1Cl	80*	nt	nt	0	-4	0	85*	85*
SMILES	HSP90 inh	HSF1 inhib	HSF1 activator	Hsp70 act	p-CIP stab down	NALP1 yeast inh	HSP90 confirm	FLuc counter
CCOC(=O)CN1C(=O)S/C(=C/C=C/c2ccc(N(C)C)cc2)C1=O	39*	-7	7	0	-68	3	-5	-25
Cc1cc(SCC(=O)c2cccs2)nc2ccccc12	1	9	41	0	10	19	nt	nt
O=C(C1=C[C@H](c2ccc(C(F)(F)F)cc2)C[C@H](OCc2ccc(CO)cc2)O1)N1CCOCC1	-1	-5	-3	0	12	3	nt	nt
Cc1cccc(OCC(=O)Nc2nccs2)c1C	27*	28	56*	nt	-6	38*	29*	14*
CCOc1ccc(-c2cn3ccccc3n2)cc1	27*	nt	nt	-1	-12	7	64*	47*
Cc1cc(C(=O)CN2C(=O)c3ccccc3S2(=O)=O)c(C)n1CC1CCCO1 (configuration not stated)	24*	?	-56	-1	2	6	28*	-14
c1ccc(NNC2=NCCS2)cc1	19*	-6	-7	nt	2	5	14	-15
OC(COc1cccc2ccccc12)CN1CCN(c2ccccc2)CC1 (configuration not stated)	12	1	-1	nt	-6	6	7	0
O=C(CNC(=O)c1cccc(Br)c1)N/N=C/c1cc(Br)cc(Br)c1O	1	0	0	0	-3	-13	nt	nt
C/C(=N\Nc1ccc(C(=O)O)cc1)c1ccc(S(=O)(=O)NCc2ccco2)cc1	48*	-17	-25	nt	-12	4	20*	9
CN(C)c1ccc(N=Cc2nc(-c3ccccc3)oc2O)cc1	-2	19	37	0	-39	14	nt	nt
O=C1C2C(C(=O)N1CCN1CCN(Cc3ccc([N+](=O)[O-])cc3)CC1)[C@H]1C=C[C@@H]2C1 (some centres not stated)	3	1	29	nt	-2	1	nt	nt
COc1ccccc1C(=O)Nc1nc2ccccc2s1	91*	-88*	-90	nt	4	21	96*	93*
CO/N=C/C(=N\Nc1ccc(OC)cc1)C(=O)c1ccc(OC)cc1	1	-9	-9	0	-1	-6	nt	nt
CCc1ccc(NC(=O)c2cnn3ccccc23)cc1	65*	-32	-30	-1	-5	2	78*	71*
COc1ccccc1NC(=O)c1coc(=O)c(Br)c1	55*	-14	-3	nt	-9	nt	83*	-7
O=C(OCC(=O)N1CCCC1=O)c1ccc(O)cc1O	nt	-5	6	nt	nt	nt	nt	nt
CCOC(=O)c1c2c3c(cccc3[nH]c1=O)C(=O)c1ccccc1-2	1	-13	7	0	-35	11	nt	nt
COc1ccccc1CNC(=O)c1ccc(CS(=O)Cc2cccc(Cl)c2)o1 (configuration not stated)	-2	1	-10	nt	-4	5	nt	nt
O=C(Nc1ccccc1N1CCOCC1)c1cnccn1	5	-9	-9	0	-3	-1	nt	nt

High-throughput results from PubChem BioAssay.
